The supplement of paper PMC11732987, “Enantioselective OTUD7B fragment discovery through chemoproteomics screening and high-throughput optimisation” (Communications Chemistry, 2025)

Tests used:
Assay in all cases: log2 ratio of Biotin-Ahx-Ub-VS probe labelling (fragment/DMSO); higher = less target engagement (more negative = stronger competition), active = hit call of the paper (q ≤ 0.05, log2 ratio ≤ -1)
Conditions in all cases: compound concentration: 200 uM; treatment time: 3 h
USP34 = USP34 (UniProt Q70CQ2)
Method in brief: (§1)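 Global-median-normalised Spectronaut label-free quantities were compared by unpaired t-test, and values are average log2 ratios of fragment over vehicle. Only proteins with ≥2 unique peptides were used. HEK293T lysate (495 µg per sample) was treated in triplicate with fragment at 200 µM or vehicle for 3 h and then with Biotin-Ahx-Ub-VS at 0.5 µM final for 1 h. Labelled DUBs were then NeutrAvidin-enriched, digested with LysC and trypsin, and run by diaPASEF LC-MS/MS.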

USP36 = target: T1, USP36 (UniProt Q9P275)
T1 sequence (whole entry): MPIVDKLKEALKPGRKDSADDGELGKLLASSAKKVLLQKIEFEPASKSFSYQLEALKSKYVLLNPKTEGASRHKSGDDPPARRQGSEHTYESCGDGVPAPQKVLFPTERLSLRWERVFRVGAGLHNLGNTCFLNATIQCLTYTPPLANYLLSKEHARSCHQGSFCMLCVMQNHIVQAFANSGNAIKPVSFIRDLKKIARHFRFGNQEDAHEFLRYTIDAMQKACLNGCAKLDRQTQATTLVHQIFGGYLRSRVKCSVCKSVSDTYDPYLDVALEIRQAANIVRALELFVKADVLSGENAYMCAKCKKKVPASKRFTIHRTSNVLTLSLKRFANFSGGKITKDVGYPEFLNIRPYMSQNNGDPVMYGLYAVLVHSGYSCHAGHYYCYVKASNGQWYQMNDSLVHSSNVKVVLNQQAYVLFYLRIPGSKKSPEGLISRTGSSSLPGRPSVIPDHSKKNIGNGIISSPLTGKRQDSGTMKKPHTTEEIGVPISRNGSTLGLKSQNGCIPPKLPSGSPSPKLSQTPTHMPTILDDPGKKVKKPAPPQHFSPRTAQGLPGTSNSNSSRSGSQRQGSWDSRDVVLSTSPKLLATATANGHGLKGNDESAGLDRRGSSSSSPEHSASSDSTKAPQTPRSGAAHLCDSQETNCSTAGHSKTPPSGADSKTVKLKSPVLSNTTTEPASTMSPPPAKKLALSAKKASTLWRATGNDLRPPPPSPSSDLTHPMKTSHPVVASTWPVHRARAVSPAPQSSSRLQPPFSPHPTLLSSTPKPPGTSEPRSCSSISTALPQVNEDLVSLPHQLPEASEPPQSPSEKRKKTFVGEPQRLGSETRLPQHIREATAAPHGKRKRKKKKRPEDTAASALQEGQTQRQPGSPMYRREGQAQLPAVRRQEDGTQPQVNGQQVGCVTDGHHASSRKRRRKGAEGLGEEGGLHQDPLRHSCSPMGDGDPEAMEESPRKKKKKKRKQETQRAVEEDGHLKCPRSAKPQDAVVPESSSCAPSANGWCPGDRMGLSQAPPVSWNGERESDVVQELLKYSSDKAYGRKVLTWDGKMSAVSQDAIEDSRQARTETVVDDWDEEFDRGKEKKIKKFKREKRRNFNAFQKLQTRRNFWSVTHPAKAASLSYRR
Method in brief: as §1

USP38 = target: T2, USP38 (UniProt Q8NB14)
T2 sequence (whole entry): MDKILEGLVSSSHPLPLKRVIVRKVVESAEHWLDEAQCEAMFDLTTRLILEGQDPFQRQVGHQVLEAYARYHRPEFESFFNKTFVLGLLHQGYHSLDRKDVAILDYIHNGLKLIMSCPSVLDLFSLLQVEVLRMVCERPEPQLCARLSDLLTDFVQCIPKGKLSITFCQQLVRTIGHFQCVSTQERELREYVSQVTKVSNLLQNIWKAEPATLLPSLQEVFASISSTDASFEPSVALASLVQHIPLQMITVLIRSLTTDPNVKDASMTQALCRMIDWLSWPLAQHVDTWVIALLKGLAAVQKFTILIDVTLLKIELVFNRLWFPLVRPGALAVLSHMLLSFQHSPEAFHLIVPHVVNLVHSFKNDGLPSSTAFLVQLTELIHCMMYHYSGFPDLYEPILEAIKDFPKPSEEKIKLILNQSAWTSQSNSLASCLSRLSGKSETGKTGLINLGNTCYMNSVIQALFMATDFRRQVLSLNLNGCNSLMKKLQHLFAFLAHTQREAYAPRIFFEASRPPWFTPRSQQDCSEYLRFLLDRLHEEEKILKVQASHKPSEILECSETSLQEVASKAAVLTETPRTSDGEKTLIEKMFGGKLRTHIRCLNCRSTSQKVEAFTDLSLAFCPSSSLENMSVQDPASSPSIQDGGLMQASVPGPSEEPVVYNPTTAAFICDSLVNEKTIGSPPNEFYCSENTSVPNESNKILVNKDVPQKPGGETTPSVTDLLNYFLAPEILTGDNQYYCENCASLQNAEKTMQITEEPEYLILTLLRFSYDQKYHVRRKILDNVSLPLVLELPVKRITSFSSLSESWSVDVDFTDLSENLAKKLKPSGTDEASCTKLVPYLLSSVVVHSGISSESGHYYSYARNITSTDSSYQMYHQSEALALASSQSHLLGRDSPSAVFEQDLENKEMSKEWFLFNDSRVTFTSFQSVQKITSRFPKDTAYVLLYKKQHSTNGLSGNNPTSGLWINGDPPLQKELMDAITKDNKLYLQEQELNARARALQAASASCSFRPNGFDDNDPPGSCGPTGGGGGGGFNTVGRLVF
Method in brief: as §1

USP39 = target: T3, USP39 (UniProt Q53GS9)
T3 sequence (whole entry): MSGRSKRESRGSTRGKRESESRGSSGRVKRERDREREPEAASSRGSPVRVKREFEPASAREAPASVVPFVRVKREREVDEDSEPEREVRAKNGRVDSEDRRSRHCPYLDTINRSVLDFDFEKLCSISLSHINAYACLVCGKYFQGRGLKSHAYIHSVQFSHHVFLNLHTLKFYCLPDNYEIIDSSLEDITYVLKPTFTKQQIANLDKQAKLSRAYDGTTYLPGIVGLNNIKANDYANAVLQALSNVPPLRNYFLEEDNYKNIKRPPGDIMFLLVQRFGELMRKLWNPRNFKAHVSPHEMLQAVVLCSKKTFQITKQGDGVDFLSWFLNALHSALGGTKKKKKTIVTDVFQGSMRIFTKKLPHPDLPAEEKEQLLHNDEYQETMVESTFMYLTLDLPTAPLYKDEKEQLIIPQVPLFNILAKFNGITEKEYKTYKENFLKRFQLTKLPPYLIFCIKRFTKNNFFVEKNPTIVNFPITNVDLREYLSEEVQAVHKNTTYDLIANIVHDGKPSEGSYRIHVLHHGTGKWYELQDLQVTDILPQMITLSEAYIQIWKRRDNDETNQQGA
Method in brief: as §1

USP4 = target: T4, USP4 (UniProt Q13107)
T4 sequence (whole entry): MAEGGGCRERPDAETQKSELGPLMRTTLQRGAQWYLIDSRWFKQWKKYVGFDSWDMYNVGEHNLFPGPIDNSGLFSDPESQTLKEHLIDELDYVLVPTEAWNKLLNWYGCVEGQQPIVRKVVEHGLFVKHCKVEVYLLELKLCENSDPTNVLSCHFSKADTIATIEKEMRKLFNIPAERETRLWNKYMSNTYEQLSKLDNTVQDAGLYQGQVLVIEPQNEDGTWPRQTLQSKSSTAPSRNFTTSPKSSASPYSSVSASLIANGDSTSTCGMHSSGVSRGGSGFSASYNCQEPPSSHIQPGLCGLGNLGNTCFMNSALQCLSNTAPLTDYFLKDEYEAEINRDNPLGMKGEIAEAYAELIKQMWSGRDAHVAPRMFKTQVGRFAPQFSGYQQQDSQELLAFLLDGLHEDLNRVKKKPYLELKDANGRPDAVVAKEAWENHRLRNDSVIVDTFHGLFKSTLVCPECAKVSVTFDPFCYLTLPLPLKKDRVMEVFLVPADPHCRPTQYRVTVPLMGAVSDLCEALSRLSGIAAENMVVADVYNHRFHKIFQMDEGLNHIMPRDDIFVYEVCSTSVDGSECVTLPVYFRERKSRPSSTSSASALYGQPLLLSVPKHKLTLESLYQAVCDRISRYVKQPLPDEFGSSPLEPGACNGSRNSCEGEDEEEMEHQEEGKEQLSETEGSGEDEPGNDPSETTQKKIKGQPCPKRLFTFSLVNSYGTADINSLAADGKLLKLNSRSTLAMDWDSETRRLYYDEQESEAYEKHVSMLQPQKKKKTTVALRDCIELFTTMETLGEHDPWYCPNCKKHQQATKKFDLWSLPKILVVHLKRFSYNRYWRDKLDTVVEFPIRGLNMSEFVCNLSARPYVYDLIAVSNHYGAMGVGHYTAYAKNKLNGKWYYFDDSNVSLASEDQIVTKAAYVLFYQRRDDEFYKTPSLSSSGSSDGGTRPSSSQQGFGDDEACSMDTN
Method in brief: as §1

Measured: log2 ratio of Biotin-Ahx-Ub-VS probe labelling

USP34, sequence (Q70CQ2 whole entry, the tested form may be a part): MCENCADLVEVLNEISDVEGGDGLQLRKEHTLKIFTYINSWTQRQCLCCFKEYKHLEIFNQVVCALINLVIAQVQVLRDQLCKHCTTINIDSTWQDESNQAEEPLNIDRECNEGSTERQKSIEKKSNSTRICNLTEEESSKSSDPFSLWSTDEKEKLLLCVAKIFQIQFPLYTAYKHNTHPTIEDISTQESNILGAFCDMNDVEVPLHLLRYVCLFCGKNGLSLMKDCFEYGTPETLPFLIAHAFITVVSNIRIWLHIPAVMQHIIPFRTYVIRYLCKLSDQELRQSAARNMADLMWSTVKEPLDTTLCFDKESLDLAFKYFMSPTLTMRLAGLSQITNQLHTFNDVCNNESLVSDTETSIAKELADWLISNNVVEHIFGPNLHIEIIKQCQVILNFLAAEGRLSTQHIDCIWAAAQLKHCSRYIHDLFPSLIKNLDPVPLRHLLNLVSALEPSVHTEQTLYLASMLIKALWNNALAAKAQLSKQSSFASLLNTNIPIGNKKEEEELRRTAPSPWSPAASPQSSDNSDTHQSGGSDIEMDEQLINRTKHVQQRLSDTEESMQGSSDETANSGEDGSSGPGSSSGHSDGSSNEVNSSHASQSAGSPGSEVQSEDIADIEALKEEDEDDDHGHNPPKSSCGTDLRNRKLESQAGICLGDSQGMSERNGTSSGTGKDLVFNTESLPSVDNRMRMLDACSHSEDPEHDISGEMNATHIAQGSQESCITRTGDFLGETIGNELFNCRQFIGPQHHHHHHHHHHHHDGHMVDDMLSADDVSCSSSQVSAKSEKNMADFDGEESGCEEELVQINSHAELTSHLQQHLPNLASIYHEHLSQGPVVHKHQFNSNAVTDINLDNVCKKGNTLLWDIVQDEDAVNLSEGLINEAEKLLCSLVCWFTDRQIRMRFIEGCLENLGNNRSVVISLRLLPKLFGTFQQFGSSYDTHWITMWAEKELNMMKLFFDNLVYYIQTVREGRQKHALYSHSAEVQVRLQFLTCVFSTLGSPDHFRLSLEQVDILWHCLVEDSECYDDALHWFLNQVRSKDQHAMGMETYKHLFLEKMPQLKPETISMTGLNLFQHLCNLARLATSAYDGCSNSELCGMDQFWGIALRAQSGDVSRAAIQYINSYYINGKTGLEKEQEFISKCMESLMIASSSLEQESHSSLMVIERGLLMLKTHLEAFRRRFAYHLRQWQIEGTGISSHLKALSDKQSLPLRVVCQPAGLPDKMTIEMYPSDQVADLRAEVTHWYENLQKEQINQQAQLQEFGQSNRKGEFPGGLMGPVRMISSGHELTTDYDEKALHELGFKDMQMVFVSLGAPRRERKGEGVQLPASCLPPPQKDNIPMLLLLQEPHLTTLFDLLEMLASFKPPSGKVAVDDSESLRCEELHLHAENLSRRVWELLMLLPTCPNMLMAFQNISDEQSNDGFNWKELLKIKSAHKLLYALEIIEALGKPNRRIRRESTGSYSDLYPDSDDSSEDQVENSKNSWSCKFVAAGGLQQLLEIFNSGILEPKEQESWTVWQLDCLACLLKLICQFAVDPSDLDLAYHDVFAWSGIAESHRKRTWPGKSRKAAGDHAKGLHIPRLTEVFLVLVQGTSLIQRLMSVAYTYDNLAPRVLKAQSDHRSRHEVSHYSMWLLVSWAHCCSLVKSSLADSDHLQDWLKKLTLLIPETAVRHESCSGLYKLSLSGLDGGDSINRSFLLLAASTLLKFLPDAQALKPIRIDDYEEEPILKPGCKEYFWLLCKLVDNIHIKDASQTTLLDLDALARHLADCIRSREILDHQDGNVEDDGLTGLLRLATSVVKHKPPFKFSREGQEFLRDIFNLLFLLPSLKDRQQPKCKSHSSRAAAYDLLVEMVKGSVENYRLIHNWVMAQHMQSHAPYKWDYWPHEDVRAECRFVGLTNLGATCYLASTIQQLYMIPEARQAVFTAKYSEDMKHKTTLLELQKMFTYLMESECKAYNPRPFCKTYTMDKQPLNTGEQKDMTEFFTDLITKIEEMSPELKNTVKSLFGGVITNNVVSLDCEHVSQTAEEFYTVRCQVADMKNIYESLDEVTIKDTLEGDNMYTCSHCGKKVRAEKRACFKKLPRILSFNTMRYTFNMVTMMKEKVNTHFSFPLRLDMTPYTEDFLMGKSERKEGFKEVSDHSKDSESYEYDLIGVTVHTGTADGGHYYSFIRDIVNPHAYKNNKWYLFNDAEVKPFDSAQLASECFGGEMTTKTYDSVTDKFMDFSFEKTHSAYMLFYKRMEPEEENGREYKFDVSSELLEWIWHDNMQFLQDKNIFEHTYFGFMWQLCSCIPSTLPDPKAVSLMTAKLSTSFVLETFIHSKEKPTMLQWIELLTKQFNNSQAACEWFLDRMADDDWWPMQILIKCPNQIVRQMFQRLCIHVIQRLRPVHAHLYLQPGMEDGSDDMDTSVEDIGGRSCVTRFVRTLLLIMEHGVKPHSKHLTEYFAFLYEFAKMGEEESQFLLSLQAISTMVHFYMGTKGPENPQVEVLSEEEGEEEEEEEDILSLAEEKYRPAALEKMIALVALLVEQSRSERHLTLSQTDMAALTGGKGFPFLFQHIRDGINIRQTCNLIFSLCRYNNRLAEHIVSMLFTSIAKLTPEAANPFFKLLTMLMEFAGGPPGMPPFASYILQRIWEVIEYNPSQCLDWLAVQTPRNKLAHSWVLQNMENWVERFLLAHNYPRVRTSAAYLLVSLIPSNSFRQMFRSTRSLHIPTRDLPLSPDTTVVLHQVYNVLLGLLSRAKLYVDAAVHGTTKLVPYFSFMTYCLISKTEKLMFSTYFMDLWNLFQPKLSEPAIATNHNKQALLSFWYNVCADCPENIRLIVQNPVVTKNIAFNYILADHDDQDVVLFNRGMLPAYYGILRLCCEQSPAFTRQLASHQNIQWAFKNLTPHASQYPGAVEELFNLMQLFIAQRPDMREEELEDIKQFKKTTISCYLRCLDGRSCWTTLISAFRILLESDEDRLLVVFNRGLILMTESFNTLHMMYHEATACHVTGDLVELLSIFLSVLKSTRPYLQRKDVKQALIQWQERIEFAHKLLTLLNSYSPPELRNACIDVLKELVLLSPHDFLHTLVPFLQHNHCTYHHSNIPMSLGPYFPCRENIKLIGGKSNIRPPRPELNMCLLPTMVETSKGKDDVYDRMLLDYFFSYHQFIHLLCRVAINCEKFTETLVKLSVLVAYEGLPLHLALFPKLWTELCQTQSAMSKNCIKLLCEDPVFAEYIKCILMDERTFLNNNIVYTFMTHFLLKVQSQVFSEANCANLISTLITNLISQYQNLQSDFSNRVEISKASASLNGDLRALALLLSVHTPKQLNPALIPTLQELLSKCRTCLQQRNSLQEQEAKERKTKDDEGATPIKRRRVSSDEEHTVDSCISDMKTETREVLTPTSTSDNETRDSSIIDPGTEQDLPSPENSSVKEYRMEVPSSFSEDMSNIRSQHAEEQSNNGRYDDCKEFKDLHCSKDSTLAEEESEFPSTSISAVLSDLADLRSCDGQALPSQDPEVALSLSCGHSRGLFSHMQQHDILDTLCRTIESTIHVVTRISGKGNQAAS

Cc1c(NC(=O)CCl)c(=O)n(-c2ccccc2)n1C
inactive: USP34 -0.0386 | USP36 -0.0835 | USP38 -0.177 | USP39 -0.16 | USP4 0.0206
